Test results: PubChem BioAssay (NCATS)
Records with an inconclusive call do not appear. Values without a mark were called inactive. Activity calls are given as the source filed them. Calls come from the whole dose curve; as a rule, active = well fitted inhibition curve with a large enough effect; inconclusive = small, poorly fitted or top-dose-only effect; inactive = no such curve, though single readings can be large or run the other way.

experiment: qHTS for Inhibitors of ATXN expression: Validation (AID 588378); conditions: cell-based ATXN2 expression reporter assay, luminescence; series mostly up to 57.1 µM; activity change, negative = inhibition: at the top concentration; note: nearly all actives have a fitted effect of over 75% in size
Excerpt: Spinocerebellar ataxia type 2 (SCA2) is a multisystem neurodegenerative disease caused by a dominantly-acting mutation leading to expansion of a polyQ domain in the ataxin-2 protein (ATXN2). SCA2 patients develop progressive ataxia and later lose function in other neuronal systems. Prominent parkinsonian signs develop in some patients. Similar to many neurodegenerative disorders, no symptomatic or disease-modifying treatments are known.
The primary objective of project is to identify compounds inhibiting ATXN2 expression and to test them for efficacy in SCA2 mouse models. To this end, in a collaboration between Dr. Daniel Scoles and scientists at NCGC, a cell-based assay adapted to high-throughput screening has been developed to screen the NIH Molecular Libraries Small Molecule Repository (MLSMR).
NIH Chemical Genomics Center [NCGC]
NIH Molecular Libraries Probe Centers Network [MLPCN]
Assay Submitter (PI): Stefan Pulst and Daniel Scoles, University of Utah
4 ul of HEK293-ATXN2-FFLuc cell suspension (TBD cells/microL in phenol-red free DMEM) are dispensed into Greiner white solid bottom 1536-well assay plates, yielding a final well density of TBD cells/well. Plates are incubated for 2 hrs at 37 degrees C in 5% humidified CO2 to allow cell attachment. Compounds are then transferred via Kalypsys pin tool equipped with 1536-pin array (10nl slotted pins, V&P Scientific, San Diego, CA). In addition, duplicate serial dilutions of the control compounds ChemBridge 5553825, a previously identified ATXN2 expression inhibitor, and a known luciferase inhibitor, are pin-transferred. After incubation at 37 degrees C in 5% humidified CO2 for 24 hrs, CellTiter-Fluor reagent (1 ul) (Promega, Madison, WI) is then added and plates are incubated for 30 minutes, before being transferred to a ViewLux high-throughput CCD imager (PerkinElmer), wherein single end-point fluorescence measurements are acquired using the 405 nm excitation/525 nm emission filter set to assess cell viability. Next, Bright-Glo luciferase substrate detection reagent (3 ul) (Promega, Madison, WI) is added to each well and incubated for an additional 5 minutes. Luminescence is then measured on the ViewLux imager equipped with a clear emission filter using a 2 sec exposure.
% is set by controls: 0 for no effect and ±100 for the full control effect; potency is the fitted concentration of half-maximal effect.

Compound	activity change, negative = inhibition [%]	Potency
OC[C@H]1O[C@@H](n2cnc3c(Nc4ccccc4)ncnc32)[C@H](O)[C@@H]1O	38.5	–
NCCCCCCCCCCN	-26.9	–
CC1OC1P(=O)(O)O (stereo not given)	4.55	–
O=S(=O)(c1cccc2c(I)cccc12)N1CCCNCC1	–	12.6 µM (active)
Cc1ccc(S(=O)(=O)/C=C/C#N)cc1	–	10 µM (active)
O=C(O)/C=C/C(O)c1ccc(Cl)cc1 (stereo not given)	3.67	–
O=C(O)[C@@H]1C[C@H](C(=O)O)N1	1.66	–
Fc1cccc(/C=N/N=C/c2cccc(F)c2)c1	14.6	–
NC(CCCP(=O)(O)O)C(=O)O (stereo not given)	10.8	–
O=C1O/C(=C/Br)CCC1c1cccc2ccccc12 (stereo not given)	–	25.1 µM (active)
C=CC(C)=C[C@@]1(C)SC(=O)C(C)=C1O	4.21	–
O=[N+]([O-])c1ccc(CSc2ncnc3c2ncn3[C@@H]2O[C@H](CO)[C@@H](O)[C@H]2O)cc1	7.43	–
N.N.O=C(O)C1(C(=O)O)CCC1.[Pt]	-21.2	–
O=[N+]([O-])c1ccc2c(c1)S(=O)(=O)C=C2	–	6.31 µM (active)
Nc1ncnc2c1ncn2[C@@H]1O[C@H](COP(=O)(O)OP(=O)(O)OP(=O)(O)OP(=O)(O)OC[C@@H]2O[C@H](n3cnc4c(N)ncnc43)[C@@H](O)[C@H]2O)[C@@H](O)[C@H]1O	96.2	–
O=C(O)c1cc([N+](=O)[O-])ccc1NCCCc1ccccc1	23.3	–
COc1cccc(C(=O)NCCN2CCN(c3ccc(Cl)cc3)CC2)c1	-10.5	–
O=C(Nc1ccccc1)c1cc([N+](=O)[O-])ccc1Cl	-20.2	–
O=C(O)CCCC[C@@H]1CCSS1	-1.27	–
CCCCC#Cc1nc(NC)c2ncn([C@@H]3O[C@H](CO)[C@@H](O)[C@H]3O)c2n1	-14.2	–

Compound	activity change, negative = inhibition [%]	Potency
C[C@@H](NC(=O)/C(C#N)=C/c1ccc(O)c(O)c1)c1ccccc1	-16.5	–
CC1(C)CCC=[N+]1[O-]	-3.56	–
CCC1C(=O)OCC1Cc1cncn1C (stereo not given)	–	inactive
COc1ccc(NC(=O)/C=C/c2ccc(Cl)cc2)cc1	23.1	–
CCCn1c(=O)c2[nH]c(-c3ccc(OCC(=O)NCCN)cc3)nc2n(CCC)c1=O	1.95	–
CCc1c(C(=O)NCCc2ccc(N3CCCCC3)cc2)[nH]c2ccc(Cl)cc12	2.52	–
CCCCC/C=C\CC(O)/C=C/c1cccc(CC(O)CCCCO)n1 (stereo not given)	-15.9	–
CN1C2CCC1CC(OC(=O)C(O)c1ccccc1)C2 (stereo not given)	-8.99	–
O=C(/C=C/c1ccc(O)c(O)c1)OCCc1ccccc1	-14.2	–
C#C[C@]1(O)CC[C@H]2[C@@H]3CCC4=Cc5oncc5CC4(C)[C@H]3CCC21C (stereo not given in full)	-24.8	–
CO/S(=N\S(=O)(=O)c1ccc(Cl)cc1)c1ccc([N+](=O)[O-])cc1 (stereo not given)	-4.42	–
NCCCS(=O)(=O)O	-15.2	–
CSc1ccccc1N1CCN(CCCCCC(=O)NC2CCCc3ccccc32)CC1 (stereo not given)	–	22.4 µM (active)
O=c1[nH]c2cc(C(F)(F)F)ccc2n1-c1cc(C(F)(F)F)ccc1O	-14.8	–
O=C(c1ccc(OCCCc2cnc[nH]2)cc1)C1CC1	30	–
COc1cccc(OC)c1OCCNCC1COc2ccccc2O1 (stereo not given)	-20.8	–
C=CC(N)CCC(=O)O (stereo not given)	12.8	–
C#CCN1C(C)=C(C(=O)OC)C(c2cccc([N+](=O)[O-])c2)C(C(=O)OCC)=C1C (stereo not given)	-6.02	–
O=C(O)CNC(=O)C(CS)Cc1ccccc1 (stereo not given)	1.95	–
COc1ccccc1CNCCCCCCNCCCCCCCCNCCCCCCNCc1ccccc1OC	-27.5	–
